In the library only some 15% were active in any assay of this set; here they are far more common.
12-LOX inh = ALOX12 (human) lipoxygenase inhibition; hit rate 1.1% among 580,000; Potency, µM (doses to about 108 µM), inactives show at the top dose activity change, negative = inhibition, hits mostly inhibitors; P18054; purified 12hLO, xylenol orange hydroperoxide absorbance
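Purified human 12hLO (150 nM final) in 25 mM Hepes, 0.01% Triton X-100, pH 7.0 was preincubated 15 min at room temperature with compound. Then 40 uM arachidonic acid was added, 30 min. Hydroperoxide was read by Fe-XO absorbance ratio 573/405 nm.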
TDP1 cell noCPT = qHTS for Inhibitors of human tyrosyl-DNA phosphodiesterase 1 (TDP1): qHTS in cells in absence of CPT; DT40 Tdp1-/- hTDP1 cells, no CPT, ATP luminescence, 48 h; Potency, µM (top dose mostly 46.2 µM), for the others: top-dose activity change, negative = growth inhibition, actives largely listed as inhibitors; hit rate 15% among 420,000; AID 686978, 2013; note: nearly all actives have a fitted effect of over 55% in size
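Camptothecin absent (DMSO only). Human TDP1-complemented DT40 knockout cells, 400 cells/well, 37 °C for minimum 48 hr; ATP measured via CellTiter-Glo, 30 min dark incubation, luminescence.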
VP16 counter = inhibits Gal4-VP16 luciferase reporter, ROR gamma counter-screen | hit rate 3.5% among 310,000 | Potency, µM (doses to about 53.6 µM), inactives show at the highest dose activity, negative = inhibition, actives largely listed as inhibitors | Drosophila S2 Gal4-VP16 UAS-luciferase, luminescence, 20 h;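 note: Gal4-VP16 expression switched on by copper sulfate through the metallothionein promoter; nearly all actives have a fitted effect of over 50% in size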
RORg inh = inhibitors of mouse ROR gamma transcriptional activity. Potency, µM (highest dose often 53.6 µM), for inactives: at the top dose activity change, negative = inhibition, hits mostly inhibitors. Drosophila S2 Gal4-RORgamma UAS-luciferase reporter, 20 h. hit rate 5.4% among 310,000; note: nearly all actives have a fitted effect of over 60% in size
Target sequence (P51450 whole entry, looked up, the tested form may be a part): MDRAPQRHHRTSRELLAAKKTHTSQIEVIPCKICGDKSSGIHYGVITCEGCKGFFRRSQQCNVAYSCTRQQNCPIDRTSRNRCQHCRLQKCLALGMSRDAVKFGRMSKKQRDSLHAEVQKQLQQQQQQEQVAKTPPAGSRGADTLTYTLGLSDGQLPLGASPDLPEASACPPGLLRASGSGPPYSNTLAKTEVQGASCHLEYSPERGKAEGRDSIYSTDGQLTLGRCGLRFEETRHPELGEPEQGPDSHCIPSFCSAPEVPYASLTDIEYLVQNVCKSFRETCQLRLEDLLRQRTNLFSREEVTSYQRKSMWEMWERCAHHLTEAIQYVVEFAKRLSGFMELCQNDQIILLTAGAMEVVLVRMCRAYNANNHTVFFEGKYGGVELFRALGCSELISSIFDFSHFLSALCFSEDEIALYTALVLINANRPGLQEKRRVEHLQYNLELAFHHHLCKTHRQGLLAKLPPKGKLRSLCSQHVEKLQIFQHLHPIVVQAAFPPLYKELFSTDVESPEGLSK
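Using a luciferase readout, inhibitors were identified by reduced reporter activity in Drosophila cells coexpressing a copper-inducible Gal4–ROR gamma fusion and UAS-driven Photinus luciferase, incubated 20 hr after 700 uM copper sulfate.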
DT40 TDP1 CPT = DT40-hTDP1 cell growth loss with CPT; chicken DT40 Tdp1-/-;hTDP1 cells + 20 nM CPT, ATP luminescence, 48 h; Potency, µM (doses to about 46.2 µM), for inactives: at the highest dose activity change, negative = growth inhibition, actives largely listed as inhibitors; hit rate 12% among 420,000; note: nearly all actives have a fitted effect of over 55% in size
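Cell growth measured by CellTiter-Glo luminescence after a minimum 48 h, 37 C compound exposure with 20 nM CPT in Tdp1-knockout DT40 cells stably expressing hTDP1, seeded 400/well; qHTS titration format.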
ELG1 repair inh = ELG1-dependent DNA repair inhibition; HEK293T ELG1-luciferase reporter, luminescence, 16 h; DNA damage induced by 5-fluorouridine; Potency, µM (titrated, usually from 46.1 µM), inactives show top-dose activity change, negative = inhibition, hits mostly inhibitors; hit rate 2.3% among 330,000; AID 504467; note: nearly all actives have a fitted effect of over 55% in size
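Quantitative HTS, concentration-response format. 2,000 cells/well co-treated with 5-fluorouridine and compound, 16 hr in 5% CO2 at 37 °C; ONE-Glo luminescence read after 30 min.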
The depositor's hits bear a star; ? = inconclusive; nt = no result shown; [ ] = another dose, or the depositor's remark. Calls come from the whole dose curve; as a rule, active = well fitted curve in the direction sought with a large enough effect; inconclusive = small, poorly fitted or top-dose-only effect, or another doubt; inactive = no such curve, though single readings can be large; an effect the other way counts as inactive or inconclusive. % is set by controls: 0 for no effect and ±100 for the full control effect; potency is the fitted concentration of half-maximal effect.

SMILES | 12-LOX inh | TDP1 cell noCPT | VP16 counter | RORg inh | DT40 TDP1 CPT | ELG1 repair inh
Cc1ccc(C(C[N+](=O)[O-])c2c(-c3ccccc3O)[nH][nH]c2=O)cc1 (stereo not drawn) | 40µM* | 2.9µM* | 11µM* | 5µM* | 3.3µM* | -4%
CC1(C)CC(=O)c2c(nc(SCC(=O)Nc3nsc(-c4ccccc4)n3)c(C#N)c2-c2ccccc2)C1 | 3% | 4.6µM* | -3% | 7% | 5.2µM* | ?
CC(c1nnc(SCC(=O)c2c(N)n(C3CC3)c(=O)[nH]c2=O)n1-c1ccc(F)cc1)N(C)C (stereo not drawn) | 2% | 2.9µM* | nt | nt | 4% | -3%
CCOc1ccc(C(=O)Nc2ccc3c(c2)OCCO3)cc1OC | -11% | -8% | -12% | 2% | ? | ?
CCOc1ccc(C(=O)OCC(=O)N(Cc2ccccc2)Cc2ccccc2)cc1OC | 13% | ? | nt | nt | 21µM* | ?
CCn1c(COc2ccc(OC)cc2)nnc1SCc1nc2ccccc2c(=O)[nH]1 | nt | nt | -8% | 13% | nt | 2%
O=C(CSc1ccc(-c2nc3ccccc3[nH]2)cn1)Nc1ccc2c(c1)OCCO2 | nt | -24% | -9% | -19% | -27% | ?
CC(C)(C)OC(=O)/C=C/[C@H]1Cc2ccccc2N1 | -27% | nt | nt | nt | nt | nt
COc1ccc(OC(=O)c2ccc(OC)c(Br)c2)cc1 | 0% | nt | nt | nt | nt | nt
CCc1cn(C[C@H](NCC(C)(C)C)C(=O)O)c(=O)[nH]c1=O | -25%[176 µM] | nt | nt | nt | nt | nt
CCc1ccc2occ(CC(=O)N(Cc3ccc(F)cc3)C3CCS(=O)(=O)C3)c2c1 (stereo not drawn) | 5% | nt | nt | nt | nt | nt
COCCNC(=O)C1(C)CCCN(CCSc2ccccc2)C1 (stereo not drawn) | ? | 13µM* | nt | nt | ? | nt
O=C(CCl)NNC(=O)c1c(O)c2ccccc2[nH]c1=O | 8% | 5.2µM* | -19% | -29% | 4.6µM* | 1%
COc1ccc([N+](=O)[O-])cc1NC(c1nnc(-c2ccccc2)o1)c1ccccc1F (stereo not drawn) | -16% | 10% | nt | nt | 15% | nt
Cc1ccc(S(=O)(=O)NC2CCN(S(C)(=O)=O)CC2)c(Br)c1 | 9% | nt | nt | nt | nt | nt
CCOC(=O)C1CCN(c2c(C(=O)c3ccccc3)cnc3ccc(CC)cc23)CC1 | ? | 18µM* | -5% | 1% | ? | -12%
Cc1ccc(C(=O)/C=C/c2ccc3c(c2)OCCO3)c(O)c1 | 0% | ? | -23% | -32% | ? | ?
Clc1ccc(-c2nnc([C@H]3CCN(Cc4c[nH]c5ccccc45)C3)o2)cc1 | -2%[176 µM] | nt | nt | nt | nt | nt
O=C(N[C@@H]1CN(C(=O)Nc2ccccc2)CCC[C@H]1O)c1ccc(O)cc1 | 45%[176 µM] | nt | nt | nt | nt | nt
CNC1=C(Cl)C(=O)c2ccncc2C1=O | nt | nt | 5.6µM* | 2.8µM* | nt | nt
COc1cccc(CCNC(=O)c2cnc3sc(N4CCCC4)nn3c2=O)c1 | -1% | 16µM* | nt | nt | 15µM* | nt
CCc1cccc(C)c1NC(=O)CSc1nnc(CCCOc2ccc(Cl)cc2Cl)n1C | 19% | 15µM* | -12% | ? | 23µM* | ?
Cc1ccc(-n2nc3c(=O)n(CCCC(=O)NCc4ccccc4Cl)nc(C)c3c2C)cc1 | 1% | 18µM* | 3% | 33% | ? | ?
CCc1ccc(-c2ccc(SCc3ccccn3)nn2)cc1 | 0% | ? | ? | 27% | 4% | ?
CC1=Nc2ccccc2N=C(NC(=O)CSc2nnnn2-c2ccccc2)C1c1ccccc1 (stereo not drawn) | 3% | 29µM* | -4% | 26% | ? | nt
SMILES | 12-LOX inh | TDP1 cell noCPT | VP16 counter | RORg inh | DT40 TDP1 CPT | ELG1 repair inh
O=C(NC(c1ccccc1)c1ccccc1)c1cnc2c(c1)N([S+](=O)([O-])c1cccnc1)CCC2 | -4% | nt | nt | nt | nt | nt
COCC(C)NC(=O)CCC1CCCO1 (stereo not drawn) | 1% | nt | nt | nt | nt | nt
C#CCN(C(=O)c1cc(COc2ccc(C)c(C)c2)on1)C1CCCCC1 | 2% | 23µM* | ? | ? | ? | -8%
Cc1ccc2nc(NC(=O)CSc3nncc(=O)n3N)sc2c1 | -11% | 16µM* | 25% | -1%[10 µM] | ? | ?
COc1ccc2nc(SCC(=O)c3cc(C)n(C4CC4)c3C)[nH]c2c1 | -6% | nt | nt | nt | nt | nt
COC(=O)c1ccc(N2CCN(S(=O)(=O)c3ccc4ccccc4c3)CC2)c([N+](=O)[O-])c1 | -12% | 21µM* | -16% | 30% | 16µM* | -20%
NS(=O)(=O)c1ccc(CCNc2nc3c(-c4cccc(F)c4)nnn3c3ccccc23)cc1 | -22% | 12µM* | ? | 1% | ? | 2.6µM*
COc1ccc(NC(=O)N2CC(N(C3CCOCC3)S(C)(=O)=O)C2)c(C)c1 | 39% | nt | nt | nt | nt | nt
COc1ccc(CCNC(=O)Cn2c(=O)nc(-c3ccccc3)c3cc(Cl)ccc32)cc1OC | -10% | ? | nt | nt | ? | nt
Cc1ccc(NC(=O)c2noc(C(C)C)c2[N+](=O)[O-])cc1 | -8% | 18µM* | -6% | -10% | 13µM* | -9%
CN(CC(=O)Nc1cccc(F)c1)C(=O)c1ccc(N2CCCCC2)c([N+](=O)[O-])c1 | -21% | 15µM* | nt | nt | 16µM* | 2%
CCOCCCNC(=O)/C(C#N)=C/c1cc(C)c(O)c(C)c1 | 2% | 23µM* | -8% | 0% | ? | 13%
CC(C)CCNC(=O)C1CCN(C(=O)c2cc3sccc3n2Cc2ccc(Cl)cc2)CC1 | -1% | 9.2µM* | nt | nt | 18µM* | nt
CCn1c(N)c(C(=O)NCCCOC)sc1=S | 40µM* | -23% | -8% | -8% | 10% | ?
